Some test systems named below: SK-MEL-2 melanoma; EKVX NSCLC; SN12C renal; TK-10 renal; ACHN renal; CAKI-1 renal; A498 renal; CCRF-CEM leukemia; MOLT-4 leukemia; SR leukemia; RPMI-8226 leukemia; OVCAR-8 ovarian; OVCAR-5 ovarian; OVCAR-4 ovarian; SK-OV-3 ovarian; IGROV1 ovarian; OVCAR-3 ovarian; HS 578T breast; NCI/ADR-RES ovarian.
Holding throughout (assay): NCI-60 one-dose screen, 48 h (100 = growth as untreated, 0 = no growth, -100 = all killed)
Holding throughout (details): 10 µM unless noted

Each structure is given as a SMILES string. This is part of a sample that, as a whole, favours compounds with a hit. Of some 83,000 tested, about 20% had one in any assay.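 Growth was measured after 48 h exposure to one concentration of compound in 96-well plates. Values under 10 count as active.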 Values without a mark were called inactive. Active and inactive are the calls of the source.

For the compound `Cc1ccc(C(F)(F)F)cc1N1CCN(C(=O)[C@H]2C[C@H]2c2ccc(C(F)(F)F)nc2)CC1`, the growth in the assay on SK-MEL-2 melanoma was 89.1%; in the assay on EKVX NSCLC it was 90.7%; in the assay on SN12C renal, 92.6%; with TK-10 renal, 96.4%; with ACHN renal, 91.8%; with CAKI-1 renal, 69.3%. Also, the growth with A498 renal is 95.3%; in the assay on CCRF-CEM leukemia, 90.2%; with MOLT-4 leukemia, 73.2%; in the assay on SR leukemia it was 76%; with RPMI-8226 leukemia, 66.1%; in the assay with OVCAR-8 ovarian it was 89.9%. Besides, the growth with OVCAR-5 ovarian is 85.6%; with OVCAR-4 ovarian, 92%; in the assay on SK-OV-3 ovarian, 84.2%; with IGROV1 ovarian it was 74.7%; in the assay on OVCAR-3 ovarian it was 93.4%; with HS 578T breast, 91.4%. Further, the growth in the assay on NCI/ADR-RES ovarian is 91.6%.

On to `CCOC(=O)C#Cc1c(CC(=O)OCC)nnn1[C@H]1O[C@@H](CO)[C@@H]2OC(C)(C)O[C@@H]21`, for which the growth is 101% in the assay on SK-MEL-2 melanoma; 99.5% with EKVX NSCLC; 87.1% in the assay on SN12C renal; 48.8% with TK-10 renal; -49.4% (active) with ACHN renal; -88.4% (active) in the assay on CAKI-1 renal. Also, the growth in the assay with A498 renal is 111%; with CCRF-CEM leukemia, 11.7%; in the assay with MOLT-4 leukemia it was 50.1%; in the assay on SR leukemia, 6.89% (active); in the assay with RPMI-8226 leukemia it was 45%; in the assay on OVCAR-8 ovarian, 94.6%. In addition, the growth is 93.9% in the assay with OVCAR-5 ovarian; 88.4% in the assay on OVCAR-4 ovarian; 94.4% in the assay with SK-OV-3 ovarian; 98.3% in the assay on IGROV1 ovarian; 9.91% (active) in the assay with OVCAR-3 ovarian; 101% with HS 578T breast. For the same compound, in the assay with NCI/ADR-RES ovarian, the growth was 102%.

For `C#Cc1cccc(Nc2ncnc3ccc(-c4cnc(Cl)c(NS(C)(=O)=O)c4)cc23)c1`, the growth was -73.6% (active) in the assay with SK-MEL-2 melanoma; -46.3% (active) with EKVX NSCLC; 3.41% (active) with SN12C renal; -72.8% (active) with TK-10 renal; 13.4% in the assay with ACHN renal; -31.9% (active) with CAKI-1 renal. The growth was -76.8% (active) in the assay on A498 renal; 7.99% (active) with CCRF-CEM leukemia; -11.7% (active) in the assay with MOLT-4 leukemia; -9.92% (active) with SR leukemia; -31.8% (active) with RPMI-8226 leukemia; 3.78% (active) in the assay on OVCAR-8 ovarian. In addition, the growth was -15.5% (active) in the assay with OVCAR-5 ovarian; 9.21% (active) in the assay with OVCAR-4 ovarian; -25% (active) with SK-OV-3 ovarian; -55.8% (active) with IGROV1 ovarian; -72.5% (active) in the assay with OVCAR-3 ovarian; -21.4% (active) in the assay with HS 578T breast. In addition, the growth in the assay on NCI/ADR-RES ovarian is 7.96% (active).

For the compound `C#C[C@]1(O)CC[C@H]2[C@@H]3CC=C4c5sc(-c6cccc(C)c6)nc5CC[C@]4(C)[C@H]3CC[C@@]21C`, the growth in the assay with SK-MEL-2 melanoma is 86.9%; with EKVX NSCLC it was 68%; in the assay with SN12C renal it was 71.3%; in the assay with TK-10 renal it was 110%; in the assay with ACHN renal, 63.7%; with CAKI-1 renal it was 27.2%. Besides, the growth in the assay on A498 renal was 94.9%; in the assay with CCRF-CEM leukemia, 49.6%; in the assay with MOLT-4 leukemia, 44.2%; in the assay on SR leukemia, 38.6%; in the assay on RPMI-8226 leukemia it was -6.87% (active); with OVCAR-8 ovarian it was 89.9%. Also, the growth was 73.8% in the assay with OVCAR-5 ovarian; 81.2% in the assay with OVCAR-4 ovarian; 88.9% in the assay with SK-OV-3 ovarian; 68.8% in the assay with IGROV1 ovarian; 89.2% in the assay on OVCAR-3 ovarian; 40.8% in the assay on HS 578T breast.

`CCOc1ccccc1NC(=O)CCC(=O)OC`: the growth with SK-MEL-2 melanoma is 121%; in the assay on EKVX NSCLC, 94.3%; with SN12C renal, 108%; in the assay with TK-10 renal it was 98.7%; in the assay with ACHN renal it was 106%; with CAKI-1 renal it was 92.4%. The growth in the assay on A498 renal was 100%; with CCRF-CEM leukemia it was 108%; in the assay on MOLT-4 leukemia, 94.8%; with SR leukemia it was 97.8%; with RPMI-8226 leukemia, 104%; in the assay with OVCAR-8 ovarian it was 119%. Also, the growth with OVCAR-5 ovarian was 110%; in the assay on OVCAR-4 ovarian, 95.4%; with SK-OV-3 ovarian, 103%; in the assay with IGROV1 ovarian, 100%; with OVCAR-3 ovarian, 108%; in the assay on HS 578T breast, 106%.

Consider `C/C(=N\NC(=O)c1ccc(C(C)(C)C)cc1)c1ccc(O)cc1O`, for which the growth is 42.8% with SK-MEL-2 melanoma; 22% with EKVX NSCLC; 33.7% with SN12C renal; 40.5% in the assay on TK-10 renal; 16.5% in the assay with ACHN renal; 17.1% in the assay on CAKI-1 renal. Besides, the growth in the assay with A498 renal was 42.3%; with CCRF-CEM leukemia, 14.5%; in the assay with MOLT-4 leukemia, 18.2%; in the assay with SR leukemia it was 19.2%; in the assay with RPMI-8226 leukemia, 28.5%; in the assay on OVCAR-8 ovarian it was 22.9%. Besides, the growth in the assay with OVCAR-5 ovarian is 39.9%; in the assay with OVCAR-4 ovarian, 15%; in the assay with SK-OV-3 ovarian it was 27.7%; in the assay with IGROV1 ovarian, 23.8%; in the assay with OVCAR-3 ovarian it was 6.18% (active); in the assay on HS 578T breast, 59.8%. In addition, the growth with NCI/ADR-RES ovarian was 10.3%.

The record behind these values is PubChem BioAssay (NCI).
